Sampled rows, rich in hits. Any-hit rate of the full collection: about 19%.
ELG1 repair inh: ELG1-dependent DNA repair inhibition; HEK293T ELG1-luciferase reporter, luminescence, 16 h; DNA damage induced by 5-fluorouridine; Potency, µM (doses to about 46.1 µM), hits mostly inhibitors; actives 2.3% (n = 330,000); AID 504467; note: nearly all actives have a fitted effect of over 55% in size
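Step one: seed 2,000 cells per well. Step two: pin-transfer compound or DMSO alongside 5-fluorouridine. Step three: incubate 16 hr, 37 °C, 5% CO2. Step four: add ONE-Glo, wait 30 min, read luminescence.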
IL-1B inflam inh: blocks inflammasome-driven IL-1 beta release. THP-1 LPS/ATP IL-1B secretion, AlphaLISA, 16 h; hits give low values. activity change, % at 57.5 µM. actives 4.7% (n = 360,000). AID 743279; in the data active = activity change below about -50%; inconclusive = mostly about -30% to -49%
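Secreted IL-1B measured by AlphaLISA bead assay after 16 h compound exposure of THP-1 cells; compounds (final up to 57.5 uM) added 1 h before LPS (250 ng/mL) and ATP (1.25 mM) stimulation; lower signal means less secretion.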
HT1080 IDH1KD tx: kills HT-1080 cells with IDH1 knockdown | HT-1080 IDH1 knockdown viability, ATP luminescence, 48 h | actives 2% (n = 360,000) | Potency, µM (series often up to 46.1 µM), most hits filed as cytotoxic
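HT-1080-IDH1KD cells (IDH1 knocked down), 750/well in RPMI with 5% FBS, treated with compound 48 h at 37 degrees C. Viability by CellTiter-Glo luminescence, normalised to DMSO and no-cell wells; concentration-response curves classed.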
HT1080-NT tox: kills 2HG-producing HT-1080-NT fibrosarcoma cells | HT-1080-NT fibrosarcoma viability, CellTiter-Glo ATP luminescence, 48 h | actives 1.6% (n = 360,000) | Potency, µM (series often up to 46.1 µM), usual class: cytotoxic;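 note: NT is the 2HG producing partner of a matched IDH1 knockdown line; nearly all actives have a fitted effect of over 55% in size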
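HT-1080-NT; 750 cells/well; 5% FBS RPMI; 48 h compound, 37 degrees C; CellTiter-Glo luminescence; curve fitting and curve-class assignment.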
DT40 TDP1 no CPT: qHTS for Inhibitors of human tyrosyl-DNA phosphodiesterase 1 (TDP1): qHTS in cells in absence of CPT. DT40 Tdp1-/- hTDP1 cells, no CPT, ATP luminescence, 48 h. Potency, µM (titrated, usually from 46.2 µM), actives largely listed as inhibitors. actives 15% (n = 420,000); note: nearly all actives have a fitted effect of over 55% in size
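DT40 Tdp1-/-;hTDP1 cells, no CPT (DMSO vehicle only), 400 cells/well; compounds pin-transferred; ≥48 hr, 37 °C; CellTiter-Glo 30 min RT dark, luminescence read.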
TDP1 cell CPT: DT40-hTDP1 cell growth loss with CPT | chicken DT40 Tdp1-/-;hTDP1 cells + 20 nM CPT, ATP luminescence, 48 h | Potency, µM (series often up to 46.2 µM), actives largely listed as inhibitors | actives 12% (n = 420,000); note: nearly all actives have a fitted effect of over 55% in size
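Chicken DT40 Tdp1-/- cells complemented with human TDP1, 400 cells/well, exposed to compounds plus 20 nM camptothecin for at least 48 h at 37 C; viability read as ATP content by CellTiter-Glo luminescence.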
Large screens that a line does not name were inactive. Unless noted, calls come from the whole dose curve; as a rule, active = well fitted curve in the direction sought with a large enough effect; inconclusive = small, poorly fitted or top-dose-only effect, or another doubt; inactive = no such curve, though single readings can be large; an effect the other way counts as inactive or inconclusive.

Cn1c(=O)c2c(SCC(=O)NCc3ccco3)nc(-c3cccc(F)c3)nc2n(C)c1=O	none (no result: ELG1 repair inh, IL-1B inflam inh, HT1080 IDH1KD tx, HT1080-NT tox)
Cc1cc(C(=O)COc2cccnc2[N+](=O)[O-])c(C)n1Cc1cccs1	HT1080-NT tox inconclusive, DT40 TDP1 no CPT inconclusive, TDP1 cell CPT inconclusive
O=C(CSc1cccc[n+]1[O-])N1CCCCCC1	none
O=C(/C=C/c1ccc(F)cc1)NCCC1=CCCCC1	ELG1 repair inh inconclusive, DT40 TDP1 no CPT 16.4µM, TDP1 cell CPT 20.6µM
O=C(NCC(c1ccc(F)cc1)N1CCOCC1)c1ccc(-c2ccccc2)cc1 (stereo not drawn)	ELG1 repair inh inconclusive, DT40 TDP1 no CPT inconclusive, TDP1 cell CPT 16.4µM
CC(=O)N1CCOc2ccc(S(=O)(=O)NCC3CCC(C(=O)Nc4ccc(C)cn4)CC3)cc21 (stereo not drawn)	ELG1 repair inh 5.2µM, DT40 TDP1 no CPT 13µM, TDP1 cell CPT 15µM
CC(=O)NC(=S)NNC(=O)CCc1ccccc1	DT40 TDP1 no CPT inconclusive, TDP1 cell CPT inconclusive
CN(c1ccccc1)S(=O)(=O)c1cccc2ccccc12	none
Cn1c(=O)c2c(nc(SCCN3CCCCC3)n2Cc2ccc(Cl)cc2)n(C)c1=O	ELG1 repair inh inconclusive, HT1080-NT tox inconclusive, DT40 TDP1 no CPT inconclusive
Fc1c(F)c(C(F)(F)F)c(F)c(F)c1N/N=C\c1cccs1	IL-1B inflam inh -74, HT1080-NT tox inconclusive, DT40 TDP1 no CPT 18µM, TDP1 cell CPT 16µM
CCOc1cccc(/C=C/c2ccc3cccc(O)c3n2)c1OC	ELG1 repair inh inconclusive, HT1080 IDH1KD tx inconclusive, HT1080-NT tox inconclusive, DT40 TDP1 no CPT 18.4µM, TDP1 cell CPT 20.6µM
CCOc1ccccc1N/C(=C(/C(Cl)=C(Cl)Cl)[N+](=O)[O-])n1cncn1	DT40 TDP1 no CPT inconclusive
O=C(NC1CCCCC1)C(c1cccnc1)N(C(=O)CCl)c1cccc(Cl)c1 (stereo not drawn)	ELG1 repair inh 21µM, IL-1B inflam inh -93, HT1080 IDH1KD tx 1.8µM, HT1080-NT tox 5.2µM, DT40 TDP1 no CPT 2.1µM, TDP1 cell CPT 2.1µM
C[C@@H]1CN([C@@H](C)CO)C(=O)CCCn2nncc2CO[C@H]1CN(C)Cc1ccc(-c2ccccc2)cc1	DT40 TDP1 no CPT 16µM (no result: ELG1 repair inh)
COc1cccc(-c2nc(CS(=O)(=O)CC(=O)NCCCN3CCOCC3)c(C)o2)c1	IL-1B inflam inh -77
O=[N+]([O-])c1cccc(-c2c(-c3ccccc3)ncc3ccc(F)cc23)c1	ELG1 repair inh inconclusive, DT40 TDP1 no CPT 8.2µM, TDP1 cell CPT 9.2µM
O=C(Nc1ccc2c(c1)OCCO2)C(C1CC1)n1c(=O)c(-c2cc3ccccc3[nH]2)nc2ccccc21 (stereo not drawn)	HT1080 IDH1KD tx inconclusive, HT1080-NT tox inconclusive, DT40 TDP1 no CPT inconclusive, TDP1 cell CPT inconclusive (no result: ELG1 repair inh)
CN1CCN(C(c2ccccn2)c2cc(Cl)c3cccnc3c2O)CC1 (stereo not drawn)	HT1080 IDH1KD tx inconclusive, DT40 TDP1 no CPT 6.51µM, TDP1 cell CPT 6.51µM
COc1ccc(-c2cc(C(F)(F)F)nc(S(=O)(=O)CCCC(=O)Nc3ccccc3C(F)(F)F)n2)cc1OC	DT40 TDP1 no CPT 2.1µM, TDP1 cell CPT 1.2µM (no result: ELG1 repair inh, IL-1B inflam inh, HT1080 IDH1KD tx, HT1080-NT tox)
CCOc1ccc2[nH]cc(-c3csc(N)n3)c2c1	DT40 TDP1 no CPT 10µM, TDP1 cell CPT inconclusive
CC1CC(C)CN(C(=O)C2CCCN(c3ncnc4c3nc3n4CCCCC3)C2)C1 (stereo not drawn)	DT40 TDP1 no CPT 15µM, TDP1 cell CPT 23µM
Cc1cn2c(=O)cc(COC(=O)c3ccccc3F)nc2s1	none (no result: ELG1 repair inh, IL-1B inflam inh, HT1080 IDH1KD tx, HT1080-NT tox)
Cc1ccc(S(=O)(=O)Nc2ccccc2-c2ccccc2NS(=O)(=O)c2ccc(C)cc2)cc1	ELG1 repair inh inconclusive, HT1080 IDH1KD tx inconclusive, HT1080-NT tox inconclusive, DT40 TDP1 no CPT inconclusive, TDP1 cell CPT inconclusive
COc1cccc(OCCn2cc(C=O)c3ccccc32)c1	DT40 TDP1 no CPT inconclusive

High-throughput results as filed in PubChem.
